# From PubChem BioAssay
# A number with no mark means an inactive call. No rule for the calls is given here.
# Target: Pantothenate synthetase (Mycobacterium tuberculosis (strain ATCC 25618 / H37Rv)) (UniProt P9WIL5)
# Test: Coupled enzyme confirmation of inhibitors against recombinant Mtb PanC (AID 375);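 also: 0% = full reaction with vehicle and 100% = no enzyme background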
# Conditions: coupled enzyme assay; at 10 µM, active compounds read high
# Chain of Pantothenate synthetase (Mycobacterium tuberculosis (strain ATCC 25618 / H37Rv)) (P9WIL5 whole entry, looked up): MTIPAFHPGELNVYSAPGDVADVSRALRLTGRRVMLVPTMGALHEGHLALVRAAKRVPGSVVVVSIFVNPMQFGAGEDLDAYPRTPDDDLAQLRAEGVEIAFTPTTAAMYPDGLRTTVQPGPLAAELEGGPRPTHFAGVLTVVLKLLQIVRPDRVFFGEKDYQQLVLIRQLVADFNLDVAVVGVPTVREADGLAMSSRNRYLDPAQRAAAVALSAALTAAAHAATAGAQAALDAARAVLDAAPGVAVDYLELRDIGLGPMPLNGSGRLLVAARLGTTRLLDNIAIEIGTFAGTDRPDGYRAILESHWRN
row,SMILES,inhibition [%]
1,CCC1SC2=NC(C)=C(C(=O)OC)C(c3ccc(C)cc3)N2C1=O (stereo not given),7
2,CC(=O)Nc1ccc(Cl)c(C(N)=O)c1,2
3,CCCCn1nnnc1SCC(=O)N1CCN(C(=O)c2ccco2)CC1,0
4,O=c1c2ccccc2c(C=Nc2ccc(Cl)cn2)c(O)n1-c1cc(Cl)ccc1N1CCOCC1,4
5,Cc1nc(C)c(C(=O)OCC(=O)N2CCN(c3ccccc3)CC2)s1,0
6,COc1ccc(OC)c(S(=O)(=O)N2CCC(C(=O)NCc3ccccc3OC)CC2)c1,0
7,CCOc1cc(S(=O)(=O)NCc2ccccn2)c(C)cc1C,0
8,CCCCCOC(=O)CSc1nnc(-c2cc(OC)c(OC)c(OC)c2)o1,4
9,COc1ccccc1CNS(=O)(=O)c1ccc(NC(C)=O)cc1,0
10,COc1cc2c3c(c1)/C(=C1/SC(NC(C)=O)=NC1=O)C(=O)N3C(C)(C)C=C2C,0
11,CC(=O)N1CCc2cc(S(=O)(=O)NC(C(=O)NCc3ccccc3)C(C)C)ccc21 (stereo not given),3
12,COC(=O)c1ccccc1NC(=O)CSc1nnnn1C1CCCCC1,6
13,Cc1nc(CCNC(=O)c2ccccc2)cs1,0
14,CCOC(=O)c1cccc(NC(=O)CSc2nnc(-c3ccoc3C)n2CCOC)c1,1
15,O=C(Nc1cc(C(F)(F)F)ccc1Cl)c1cc(C2CC2)on1,2
16,CCOC(=O)C1CN(S(=O)(=O)c2ccc(C)cc2)CCN1S(=O)(=O)c1ccc(C)cc1 (stereo not given),0
17,COc1ccccc1-n1c(SCC(=O)Nc2ccc3c(c2)OCO3)nc2c(c1=O)SCC2,0
18,Cc1ccc(S(=O)(=O)N2CCN(C(=O)CSc3nc4ccccc4c(=O)[nH]3)CC2)c(C)c1,2
19,CCOc1cccc(-n2nnnc2-c2ccc(OC)cc2)c1,9
20,O=C(NCN1CCCCC1)c1cnccn1,0

row,SMILES,inhibition [%]
1,Cc1ccc(C)c2[nH]c(=O)c(CCNC(=O)c3ccc(Br)o3)cc12,0
2,Cc1csc(NC(=O)c2cccc(S(=O)(=O)N3CCCCC3)c2)n1,0
3,COc1ccc(C(=O)Nc2ccc(S(=O)(=O)Nc3onc(C)c3C)cc2)cc1,1
4,Clc1ccc2c(c1)[C@H]1OCC[C@H]1[C@@H](c1ccco1)N2,3
5,Cc1ccc(Nc2cc(C)nc3nnnn23)cc1,6
6,Cc1nnc(NC(=O)c2ccccc2F)s1,0
7,FC(F)(F)c1cc(-c2ccco2)nc(NCc2ccco2)n1,0
8,CCN(CC)C(=O)C1CCN(CC2CC=CCC2)CC1 (stereo not given),0
9,COC(=O)c1cc(Br)c(=O)n(Cc2cccnc2)c1,9
10,CC(C)(C)NC(=O)CSc1nnc(-c2ccccn2)n1-c1ccccc1,0
11,CCOC(=O)N1CCN(Cc2nc3c(c(=O)n(C)c(=O)n3C)n2Cc2ccc(F)cc2)CC1,2
12,CCn1c(=N)n(CC(O)COc2cccc(C)c2)c2ccccc21 (stereo not given),4
13,O=C(Cn1nnc(-c2cccs2)n1)OC1CCCCC1,4
14,O=C(NCCN1CCOCC1)C1CC(=O)N(c2ccc(F)c(Cl)c2)C1 (stereo not given),7
15,CS(=O)(=O)N1CCN(c2ccccc2NC(=O)c2cccs2)CC1,2
16,Cn1c(=O)[nH]c(=O)c2c1nc(NCCCn1ccnc1)n2Cc1ccccc1,0
17,Cc1c(C(=O)OCC(C)C)[nH]c2c1C(=O)CC(c1ccco1)C2 (stereo not given),1
18,CSc1cccc(NS(=O)(=O)c2ccccc2)c1,0
19,O=c1[nH]c2cccnc2n1Cc1ccco1,0
20,CCn1c(SCC(N)=O)nnc1-c1ccc(S(=O)(=O)N2CCN(C)CC2)cc1,0
